Drawing on PubChem BioAssay (NCI), this text covers growth for 38 molecules.

The structures appear in SMILES notation. The panel holds about 83,000 compounds, 20% with a hit somewhere; the sample as a whole holds those more often.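 Single-dose data. Exposure time 48 hours. Values below 10 considered active.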 Values without a mark were called inactive. Active and inactive are the calls of the source.

For the assay, the system named is HS 578T breast. Put plainly: NCI-60 one-dose screen, 48 h (100 = growth as untreated, 0 = no growth, -100 = all killed). Conditions: 10 µM unless noted.
Turning to `N/C(=N\C(N)=N\c1nc2ccccc2s1)c1cccc(Cl)c1`, the growth is 97%.
Then `CCOC(=O)[C@@H](C)C[C@H](Cc1ccccc1)NC(=O)c1csc([C@@H](C[C@H](C(C)C)N(C)C(=O)[C@@H](NC(=O)[C@H]2C[C@H](O[Si](C)(C)C(C)(C)C)CCN2C)C(C)C)OC(C)=O)n1`, with -17.7% [9.25 µM] (active); and `COC(=O)/C=C1\S/C(=N\NC(=O)c2cc3ccc2/C=C\c2ccc(cc2)/C=C\3)N(c2ccccc2)C1=O`, with 77.9%.
The same measure for `NNC(=O)c1ccc(-n2nc(-c3ccccc3)c3ccccc32)cc1`: 73%; for `NC(=NCCCOc1ccc(F)cc1)Nc1ccc(I)cc1`: 84.6%.
On to `N#CC1C(C#N)C(C(=O)c2ccc(Br)cc2)N2c3ccccc3C=CC12` (stereo not drawn), for which the growth was 77.6%.
Then `CCN1C(=O)/C(=C/C(=O)OC)S/C1=N\NC(=O)c1cc2ccc1/C=C\c1ccc(cc1)/C=C\2`, with 99%; and `COc1ccccc1/C=C1\Oc2cc(OCCN3CCCC3)ccc2C1=O`, with 80.6%; and `Cc1cc2nc3c4ccc(Br)cc4n(CCN(C)C)c3nc2cc1C`, with 53.9%.
The same measure for `C/C(=N\Nc1cc(C)nc2ccc(Br)cc12)c1ccc([N+](=O)[O-])cc1`: 96.8%; for `COc1cc(C2C3CC4CCCC[C@H]4N3[C@@]3(C(=O)Nc4cc(Cl)ccc43)C2C(=O)c2nc3ccccc3[nH]2)cc(OC)c1OC` (stereo partly drawn): 74%; for `O=C1OC(Cc2ccccc2)C1c1ccccc1` (stereo not drawn): 107%.
Turning to `CC(Oc1ccc(C(=O)O)cc1C(F)(F)F)c1ccc(Oc2ccccc2)cn1` (stereo not drawn), the growth is 99.6%.
As to `CC(Sc1nc2ccccc2c(=O)n1CCc1ccc(S(N)(=O)=O)cc1)C(=O)Nc1ccc(Cl)cc1` (stereo not drawn), the growth was 86.5%.
Take `CC1=CCC(OC(=O)C(C)(O)CCC(O)(C(=O)OC2(C)C=CC(O)(C(C)C)CC2)C(C)C)(C(C)C)CC1` (stereo not drawn): the growth is 105%.
The same measure for `ClC1=C(Br)C(Br)(Br)C(=C(Br)Br)C1(Br)Br`: 103%; for `C=C1C(=O)O[C@H]2[C@H]1CC/C(CNC(=O)C(C)c1ccc(CC(C)C)cc1)=C\CC[C@@]1(C)O[C@@H]21` (stereo partly drawn): 25.4%.
The same measure for `CCCCCN1C=C/C(=C\C(=O)N2CCCc3ccccc32)c2ccccc21`: 94.8%; for `N#Cc1cc(-c2nc3ccccc3s2)c(=O)n(NS(=O)(=O)c2ccccc2)c1N`: 101%; for `CCCOc1ccc(/C=N/Nc2cc(C)nc3ccc(Cl)cc23)cc1`: 89%.
The same measure for `Cc1cccc(NC(=O)Nc2ccc(-n3cnc4cc(-c5ccc(O)cc5)ccc43)cc2)c1`: 82%; for `O=c1c2c(c(=O)n1O)c1c3ccc[nH]c3nc1c1nc3[nH]cccc3c12`: 83.3%; for `O=C(CNCCN1CCOCC1)N1c2cccc3cccc(c23)N(C(=O)CNCCN2CCOCC2)C1c1cn(-c2ccccc2)nc1-c1cccc([N+](=O)[O-])c1`: 69.1%.
For `O=Cc1cc2ccccc2nc1Oc1ccc(C(F)(F)F)cc1`, the growth is 89.7%.
Regarding `COc1ccc(C(=O)/C=C/c2cc3ccccc3n3nnnc23)cc1`, the growth is 106%.
`CN1CCN(C(=O)[C@]23CCC(C)(C)C[C@H]2C2=CC[C@@H]4[C@@]5(C)C/C(=C/c6cccnc6)C(=O)C(C)(C)[C@@H]5CC[C@@]4(C)[C@]2(C)CC3)CC1`: the growth was 54.2%.
The same measure for `CCN(CC)c1ccc(/C=N/NC(=O)CSc2nc3ccccc3c(=O)n2CCc2ccc(S(N)(=O)=O)cc2)c(O)c1`: 46.3%; for `CCCCCCNC(=O)Nc1ccc2cc3ccc(NC(=O)NCCCCCC)cc3nc2c1`: -53.7% (active); for `CCNC(=O)Oc1ccc(/C(=C(\C)c2ccccc2)c2ccc(OCCN(CC)CC)cc2)cc1`: 69%.
The same measure for `CC/C(=C\c1ccc(OC)cc1)C(=O)c1ccc(OC)cc1`: 99.9%; for `CCc1ccc(CNc2ccc(N3CCOCC3)c(C(=O)O)c2)cc1`: 125%.
Consider `Cc1ccc(NS(=O)(=O)c2ccc(-c3cnc(C4CC4)o3)cc2)cc1C(F)(F)F`, for which the growth was 69%.
The same measure for `C/C(=N\NC(=O)CSc1nc2ccccc2c(=O)n1CCc1ccc(S(N)(=O)=O)cc1)c1ccccn1`: 73.7%.
Regarding `C=C(CBr)[C@@H]1CC[C@]2(COC(C)=O)CC[C@]3(C)[C@H](CC[C@@H]4[C@@]5(C)CCCNC(C)(C)[C@@H]5CC[C@]43C)[C@@H]12`, the growth is 73.7%.
With `COc1ccc(C(=O)Nc2cccc(C3CCc4c(cc(OC)c(OC)c4OC)O3)c2)cc1` (stereo not drawn), the growth is 38.9%.
The same measure for `N=C(N)c1ccc(OCCCCCCCCCCOc2ccc(C(=N)N)cc2)cc1`: -56.9% (active); for `COc1cc2nc(-c3ccc(Cl)cc3)cc(OCCCN3CCOCC3)c2cc1OC`: 76.4%; for `Brc1ccc2[nH]cc(-c3cncn3CCc3ccccc3)c2c1`: 12.8%.
